Values joined by “and” are separate entries in the source; they are usually repeats but may differ in a detail not shown here. Identical values can stand only once. The whole screen tested about 5,500 compounds, of which about 2,000 (36%) were called active. About 18% were inconclusive and are not listed. Rule as the data show it: active = normalized growth mostly below about 0.91 (no sharp cut-off); inconclusive = no clear call, values can overlap the other calls; inactive = mostly above about 0.92. The list shows a part of the results.
Assay: chemical genetic growth profiling, strain panel (AID 1159580);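 also: tested at 20 µM; growth read once vehicle control cultures reached saturation at 30 °C; 1 = growth at the plate median or of vehicle wells; lower values mean less growth of the strain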
Conditions: S. cerevisiae deletion strains, growth OD

Measured: normalized growth

O=C(O)/C=C(\CC(=O)O)C(=O)O
inactive: locus YAL013W, strain DEP1, active compounds read low 0.995 | locus YAL021C, strain ccr4, active compounds read low 0.998 | locus YAL026C, strain drs2, active compounds read low 1 | locus YAL030W, strain snc1, active compounds read low 0.993 | locus YBL061C, strain skt5, active compounds read low 0.994 | locus YBR009C, strain hhf1, active compounds read low 1 | locus YBR021W, strain FUR4, active compounds read low 0.981 | locus YBR023C, strain chs3, active compounds read low 0.992 | locus YBR171W, strain sec66, active compounds read low 0.989 | locus YBR229C, strain ROT2, active compounds read low 0.993 | locus YBR231C, strain swc5, active compounds read low 0.998 | locus YBR279W, strain paf1, active compounds read low 1.01 | locus YCL011C, strain gbp2, active compounds read low 1 | locus YCL016C, strain dcc1, active compounds read low 1.01 | locus YCL029C, strain bik1, active compounds read low 0.968 | locus YCL061C, strain MRC1, active compounds read low 0.987 | locus YCL069W, strain vba3, active compounds read low 1 | locus YCR088W, strain abp1, active compounds read low 0.99 | locus YDL005C, strain med2, active compounds read low 0.98 | locus YDL035C, strain GPR1, active compounds read low 1 | locus YDL040C, strain nat1, active compounds read low 0.985 | locus YDL074C, strain BRE1, active compounds read low 0.998 | locus YDL101C, strain DUN1, active compounds read low 1 | locus YDL134C, strain PPH21, active compounds read low 1.01 | locus YDL185W, strain tfp1, active compounds read low 1 | locus YDL192W, strain arf1, active compounds read low 0.997 | locus YDR001C, strain nth1, active compounds read low 0.995 | locus YDR069C, strain doa4, active compounds read low 1.01 | locus YDR101C, strain arx1, active compounds read low 0.991 | locus YDR137W, strain rgp1, active compounds read low 1.02 | locus YDR159W, strain sac3, active compounds read low 0.96 | locus YDR162C, strain NBP2, active compounds read low 1.05 | locus YDR195W, strain ref2 0.969 | locus YDR297W, strain sur2, active compounds read low 0.996 | locus YDR318W, strain mcm21, active compounds read low 0.981 | locus YDR334W, strain swr1, active compounds read low 0.981 | locus YDR335W, strain msn5, active compounds read low 0.999 | locus YDR388W, active compounds read low 0.973 | locus YDR392W, strain spt3, active compounds read low 0.992 | locus YDR502C, strain sam2, active compounds read low 0.984 | locus YEL003W, strain gim4, active compounds read low 1 | locus YEL037C, strain rad23, active compounds read low 0.994 | locus YEL061C, strain CIN8 (second series), active compounds read low 1 | locus YEL061C, strain CIN8, active compounds read low 0.996 | locus YER015W, strain faa2, active compounds read low 0.998 | locus YER016W, strain bim1, active compounds read low 0.984 | locus YER110C, active compounds read low 0.982 | locus YER111C, strain swi4, active compounds read low 0.991 | locus YER155C, strain BEM2 (second series), active compounds read low 0.983 | locus YER155C, strain BEM2, active compounds read low 0.989 | locus YER167W, strain BCK2, active compounds read low 0.978 | locus YFR010W, strain ubp6, active compounds read low 0.991 | locus YGL078C, strain dbp3, active compounds read low 0.984 | locus YGL086W, strain mad1, active compounds read low 0.987 | locus YGL167C, strain pmr1, active compounds read low 0.986 | locus YGL173C, strain kem1, active compounds read low 0.997 | locus YGL227W, strain vid30, active compounds read low 0.98 | locus YGL240W, strain doc1, active compounds read low 0.974 | locus YGL248W, strain PDE1, active compounds read low 1.03 | locus YGL253W, strain hxk2, active compounds read low 1 | locus YGR135W, strain pre9, active compounds read low 1.02 | locus YGR252W, strain gcn5, active compounds read low 1.03 | locus YHR013C, strain ard1, active compounds read low 0.999 | locus YHR027C, strain rpn1, active compounds read low 0.993 | locus YHR030C, strain SLT2, active compounds read low 0.987 and 1.01 | locus YHR079C, strain IRE1 (second series), active compounds read low 0.968 | locus YHR079C, strain IRE1, active compounds read low 1.01 | locus YHR094C, strain hxt1, active compounds read low 0.968 | locus YHR129C, strain ARP1, active compounds read low 1 | locus YHR142W, strain chs7, active compounds read low 1.01 | locus YHR200W, strain rpn10, active compounds read low 0.991 | locus YIL066C, strain RNR3, active compounds read low 1.01 | locus YIL073C, strain SPO22, active compounds read low 0.952 | locus YIL125W, strain kgd1, active compounds read low 0.979 | locus YIR030C, strain dcg1, active compounds read low 0.97 | locus YJL092W, strain hpr5, active compounds read low 0.994 | locus YJL095W, strain BCK1 (second series), active compounds read low 0.997 | locus YJL095W, strain BCK1, active compounds read low 1.05 and 1 | locus YJL115W, strain asf1, active compounds read low 0.998 | locus YJL129C, strain trk1, active compounds read low 0.996 | locus YJL134W, strain LCB3, active compounds read low 0.993 | locus YJL154C, strain vps35, active compounds read low 0.994 | locus YJL164C, strain tpk1, active compounds read low 1.02 | locus YJL166W, strain qcr8, active compounds read low 0.998 | locus YJL168C, strain set2, active compounds read low 0.969 | locus YJL187C, strain SWE1 (second series), active compounds read low 1.02 | locus YJL187C, strain SWE1, active compounds read low 0.997 | locus YJR043C, strain POL32, active compounds read low 1 | locus YJR066W, strain TOR1, active compounds read low 0.972 | locus YJR075W, strain HOC1, active compounds read low 1.03 | locus YKL009W, strain mrt4, active compounds read low 0.957 | locus YKL068W, active compounds read low 0.981 | locus YKL085W, strain MDH1 (second series), active compounds read low 0.989 | locus YKL085W, strain MDH1, active compounds read low 0.989 | locus YKL160W, strain elf1, active compounds read low 0.993 | locus YKR001C, strain vps1, active compounds read low 0.956 | locus YKR026C, strain gcn3, active compounds read low 0.993 | locus YKR091W, strain srl3, active compounds read low 0.999 | locus YLL001W, strain dnm1, active compounds read low 1.01 | locus YLL026W, active compounds read low 0.988 | locus YLL041C, strain sdh2, active compounds read low 1 | locus YLR027C, strain aat2, active compounds read low 0.996 | locus YLR039C, strain RIC1, active compounds read low 1.02 | locus YLR058C, strain SHM2, active compounds read low 1.01 | locus YLR102C, strain apc9, active compounds read low 0.974 | locus YLR113W, strain HOG1, active compounds read low 1.01 | locus YLR221C, strain rsa3, active compounds read low 0.976 | locus YLR258W, strain gsy2, active compounds read low 0.986 | locus YLR262C, strain YPT6 (second series), active compounds read low 1.01 | locus YLR262C, strain YPT6, active compounds read low 1.02 | locus YLR268W, strain sec22, active compounds read low 0.977 | locus YLR320W, strain mms22, active compounds read low 0.982 | locus YLR330W, strain CHS5, active compounds read low 0.99 | locus YLR342W, strain FKS1 (second series), active compounds read low 0.99 | locus YLR342W, strain FKS1, active compounds read low 0.987 | locus YLR357W, strain rsc2, active compounds read low 0.991 | locus YLR370C, strain arc18, active compounds read low 0.997 | locus YLR371W, strain rom2, active compounds read low 0.972 | locus YLR384C, strain iki3, active compounds read low 0.984 | locus YLR418C, strain cdc73, active compounds read low 1.01 | locus YML016C, strain PPZ1, active compounds read low 0.986 | locus YML032C, strain rad52, active compounds read low 0.986 | locus YML120C, strain ndi1, active compounds read low 1 | locus YML124C, strain tub3, active compounds read low 0.97 | locus YMR058W, strain fet3, active compounds read low 0.997 | locus YMR078C, strain ctf18, active compounds read low 0.975 | locus YMR125W, strain sto1, active compounds read low 0.997 | locus YMR129W, active compounds read low 0.996 | locus YMR205C, strain PFK2, active compounds read low 1.01 | locus YMR223W, strain ubp8, active compounds read low 0.996 | locus YMR231W, strain pep5, active compounds read low 0.967 | locus YMR307W, strain GAS1, active compounds read low 1.06 | locus YNL067W, strain RPL9B, active compounds read low 1.03 | locus YNL071W, strain lat1, active compounds read low 1 | locus YNL128W, strain TEP1, active compounds read low 1 | locus YNL153C, strain GIM3, active compounds read low 1.04 | locus YNL183C, strain NPR1, active compounds read low 0.979 | locus YNL209W, strain ssb2, active compounds read low 1 | locus YNL233W, strain BNI4, active compounds read low 1.02 | locus YNL248C, strain rpa49, active compounds read low 0.995 | locus YNL250W, strain rad50, active compounds read low 0.982 | locus YNL271C, strain bni1, active compounds read low 0.972 | locus YNL298W, strain CLA4, active compounds read low 0.978 | locus YNL307C, strain MCK1, active compounds read low 0.982 | locus YNL322C, strain KRE1 (second series), active compounds read low 0.99 | locus YNL322C, strain KRE1, active compounds read low 0.998 | locus YNR049C, strain mso1, active compounds read low 0.992 | locus YNR052C, strain pop2, active compounds read low 0.971 | locus YOL006C, strain TOP1, active compounds read low 0.969 | locus YOL012C, strain htz1 0.984 | locus YOL147C, strain pex11, active compounds read low 0.986 | locus YOR001W, strain rrp6, active compounds read low 0.969 | locus YOR061W, strain CKA2, active compounds read low 0.988 | locus YOR069W, strain VPS5, active compounds read low 0.989 | locus YOR070C, strain gyp1, active compounds read low 0.981 | locus YOR080W, strain dia2, active compounds read low 0.985 | locus YOR083W, strain WHI5, active compounds read low 1.01 | locus YOR106W, strain vam3, active compounds read low 1.01 | locus YOR136W, strain idh2, active compounds read low 0.98 | locus YOR144C, strain elg1, active compounds read low 0.984 | locus YOR184W, strain ser1, active compounds read low 0.999 | locus YOR231W, strain MKK1, active compounds read low 1.05 | locus YOR265W, strain rbl2, active compounds read low 0.995 | locus YOR270C, strain vph1, active compounds read low 1.04 | locus YOR290C, strain snf2, active compounds read low 0.964 | locus YOR316C, strain cot1, active compounds read low 0.97 | locus YPL051W, strain arl3, active compounds read low 0.989 | locus YPL055C, strain LGE1, active compounds read low 1.03 | locus YPL078C, strain atp4, active compounds read low 1 | locus YPL106C, strain sse1, active compounds read low 0.997 | locus YPL240C, strain hsp82, active compounds read low 0.996 | locus YPL241C, strain CIN2, active compounds read low 0.993 | locus YPL256C, strain CLN2, active compounds read low 1 | locus YPR119W, strain clb2, active compounds read low 0.957 | locus YPR141C, strain kar3, active compounds read low 0.975 | locus YPR163C, strain tif3, active compounds read low 0.984 | locus YPR167C, strain met16, active compounds read low 0.951 | strain wtn01, active compounds read low 0.954

— PubChem BioAssay AID1159580 (chemical genetic matrix, 2015)
